Reference: PubChem BioAssay (NCI)
About 79,000 compounds went through this panel and 15% of them were active in at least one assay; those are over-represented in the sample as a whole. Values without a mark were called inactive. Calls of active or inactive are those of the source. Rule as the data show it: active = growth inhibition above about 70%; inactive = the rest.

Tests used:
[1] = NCI Yeast Anticancer Drug Screen. Data for the rad50 strain (AID 155);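 also: 0% = growth of vehicle-only cultures of the same strain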; settings: S. cerevisiae rad50 strain growth inhibition; at 50.0 µM; stronger effect = higher value
How it was run: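 Vehicle-treated cultures provide the reference for the growth inhibition reported for compound-exposed, repair-deficient yeast.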

[2] = NCI Yeast Anticancer Drug Screen. Data for the mec2-1 strain (AID 157); settings: S. cerevisiae mec2-1 strain, at 50.0 µM, stronger effect = higher value
How it was run: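 Growth inhibition is read against vehicle-treated controls after compound exposure of the mec2-1 yeast strain, which is defective in DNA damage repair or cell cycle control.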

[3] = NCI Yeast Anticancer Drug Screen. Data for the sgs1 mgt1 strain (AID 161);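 also: 0% = growth of cultures given vehicle only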; settings: S. cerevisiae sgs1 mgt1 strain, at 50.0 µM, stronger effect = higher value
How it was run: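 Growth of a repair-deficient yeast mutant was monitored after compound treatment and expressed as inhibition relative to vehicle-treated cultures.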

[4] = NCI Yeast Anticancer Drug Screen. Data for the cln2 rad14 strain (AID 165);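 also: 0% = growth equal to vehicle treated cultures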; settings: S. cerevisiae cln2 rad14 strain, at 50.0 µM, stronger effect = higher value
How it was run: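 Growth inhibition, relative to vehicle-treated controls, is the read-out. The test organism is a yeast strain with defined genetic alterations, cln2 rad14.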

[5] = NCI Yeast Anticancer Drug Screen. Data for the bub3 strain (AID 167); settings: S. cerevisiae bub3 mutant strain, at 50.0 µM, stronger effect = higher value
How it was run: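 Mutant yeast screening strain plus compound; vehicle-treated cultures serve as the 0% inhibition reference.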

[6] = NCI Yeast Anticancer Drug Screen. Data for the mlh1 rad18 strain (AID 175); settings: S. cerevisiae mlh1 rad18 strain growth inhibition; at 50.0 µM; stronger effect = higher value
How it was run: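 Cells of a genetically altered yeast strain, deficient in DNA damage repair, were treated with compound. Their growth was then compared with that of vehicle-treated cultures to give inhibition.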

| SMILES | growth inhibition [1] | growth inhibition [2] | growth inhibition [3] | growth inhibition [4] | growth inhibition [5] | growth inhibition [6] |
| --- | --- | --- | --- | --- | --- | --- |
| N#CC(c1ccccc1)N(C(N)=O)c1ccccc1 (stereo not drawn) | -3.15% | 8.5% | 8.05% | -2.85% | 6.4% | 4.2% |
| CC1(CCl)Nc2ccccc2C(=O)N1c1ccccc1 (stereo not drawn) | 6.65% | -6.2% | 16.4% | 4.2% | 28.4% | 8.5% |
| CC(=O)OCC1OC(Nc2[nH]c(=O)n(C)c(=O)c2C=O)C(OC(C)=O)C(OC(C)=O)C1OC(C)=O (stereo not drawn) | 2.5% | 9.4% | 6.7% | 9.15% | -0.4% | 3.95% |
| Nc1cc(Cl)nc(Cl)n1 | 1.5% | -25.6% | 2.45% | 10.1% | -19.4% | 3.8% |
| CC[N+](CC)(CC)CCCC[P+](CC)(CC)CC | 15.8% | -9.15% | 8.8% | 9.9% | 10.2% | 13.7% |
| [N-]=[N+]=CC(=O)C(CN)(Cc1ccccc1)c1ccc(Cl)cc1 (stereo not drawn) | 35.1% | 1.45% | 9.1% | -31.9% | -9.45% | 9.05% |
| COC(=O)c1c(C(=O)c2ccccc2)nnn1-c1cccc(C(F)(F)F)c1 | -14.1% | -32.7% | -19% | -3.85% | -28.7% | 0.35% |
| CCCCCCCC(CC#N)(CCCCC)CCCCCC (stereo not drawn) | 16.6% | -10.1% | 11.9% | -8.3% | 7.1% | 26.1% |
| CC(C)CC(C#N)C(=O)O (stereo not drawn) | -1.45% | -1.95% | -5.15% | 5.45% | -4.35% | 2.1% |
| NC(=S)N/N=C/c1ccc2c(c1)OCO2 | 1.55% | 25.8% | 9% | 47.4% | 22.9% | 13.1% |
| CNC(=O)O[C@H]1C(=O)O[C@@H]2C[C@H]3C(C)=C(O)C(=O)C[C@]3(C)[C@H]3[C@@H](O)[C@H](O)[C@@]4(C(=O)OC)OC[C@]32[C@@H]14 | 24.9% | 16.4% | 1.95% | 7.3% | 14.9% | 16.9% |
| CC1c2c(cc(=O)n(C)c2O)C(=O)N1C (stereo not drawn) | 2.15% | 0.7% | -7.85% | -6.2% | -9% | -2.85% |
| CN1C(=O)CC(NC(=O)CNC(=O)c2ccccc2)C1=O (stereo not drawn) | 19.5% | 16% | 23.1% | 21.1% | 2.7% | 29.4% |
| O=C(NN1C(=O)c2cccc3cccc(c23)C1=O)NN1C(=O)c2cccc3cccc(c23)C1=O | 98.2% (active) | 99.4% (active) | 98.2% (active) | 99.5% (active) | 99.2% (active) | 99% (active) |
| CC(=O)Nc1c(C)cc(S(=O)(=O)O)cc1C | 6.25% | -0.1% | -8.65% | -58.7% | 28.6% | -18.5% |
| CNS(=O)(=O)c1ccc(Cl)cc1 | 29.9% | 11.7% | 13.9% | 13.3% | 5.9% | 20.1% |
| OC1CCC(C2CCCCC2)CC1 (stereo not drawn) | -8.5% | -8.05% | -2.65% | 6.8% | -14.3% | -8.65% |
| O=CNc1cc([N+](=O)[O-])ccc1OCc1ccccc1 | 13.6% | 1.6% | -0.75% | 4.6% | 12.2% | -21.9% |
| S=C(S)OC1CCCCC1.[Zn+2] | -14.9% | -15.8% | -22.2% | -50.9% | -24.8% | -12.2% |
| CCC(=O)NCCCCC1CCCC[N+]1(C)C (stereo not drawn) | -0.65% | -11.9% | 7.45% | -14.4% | -2% | -15.8% |
| Cc1ccc(S(=O)(=O)OC2CCC3(C)C(=CCC4C3CCC3(C)C(C(C)CCCC(C)C)CCC43)C2)cc1 (stereo not drawn) | 51.8% | 26.8% | 49.8% | 10.8% | 2.5% | 37.5% |
| c1ncn(Sn2cncn2)n1 | -13.2% | -6.9% | -4.25% | -23.8% | -5.9% | -0.85% |

| SMILES | growth inhibition [1] | growth inhibition [2] | growth inhibition [3] | growth inhibition [4] | growth inhibition [5] | growth inhibition [6] |
| --- | --- | --- | --- | --- | --- | --- |
| O=C(O)C=C1CCCCC1 | 4.35% | -4.2% | 20% | 10.4% | 11.9% | -1.1% |
| O=NC1C(Cl)C2CC1C1COCC21 (stereo not drawn) | -16% | -9.55% | -9.05% | -30.1% | 1% | -7.05% |
| COC(=O)Cc1cccnc1 | -3.3% | -6.85% | -11.3% | -0.55% | 0.05% | 12.7% |
| O=C1C2CC3CC(C2)CC1C3 | 15.1% | -4.5% | 37% | 9.25% | 6.05% | 14.9% |
| Cc1cccn(C)c1=O | -5% | 1.9% | 2.15% | 2.15% | 0.4% | 3.05% |
| O=[N+]([O-])c1c(Cl)cc(Cl)c([N+](=O)[O-])c1-c1ccccc1 | -17.1% | 9.1% | -14.3% | 7.75% | 14.2% | -31.7% |
| CCC(=O)NCCCCCN1CCCCC1 | 8.55% | 5.35% | 9.75% | -15.6% | -1.1% | 9.05% |
| CC(=O)Nc1ccc(S(=O)(=O)O)nc1 | 0.45% | 5.15% | -6.8% | 16.8% | 7.65% | -6.9% |
| Cc1cc(C)c(C(=O)/C(O)=C/c2ccccc2)c(C)c1 | -13.7% | -7.7% | 1.2% | 9.95% | -45.5% | -14.2% |
| CN1CCC/C1=C/C(=O)c1ccccc1[N+](=O)[O-] | 2.9% | -0.1% | -0.65% | -28.3% | 9.6% | -11.7% |
| CCc1ccccc1NC(=O)CC1NC(=O)CS1 (stereo not drawn) | -8.95% | -9.3% | 4.4% | 9.9% | -30.4% | -21.4% |
| CCC(=O)Oc1ccc(C(=O)O)cc1 | 6.2% | -10% | -12.1% | -39.5% | -26.5% | 1.45% |
| CNC(CCNCCc1ccccc1)CNCCc1ccccc1 (stereo not drawn) | 44.1% | 4.8% | 22.8% | 3.85% | 5.7% | 22.2% |
| COC(=O)C(CC(=O)c1ccc2ccccc2c1)OC (stereo not drawn) | -1.85% | -9.1% | 7.2% | -76.7% | 6.35% | -9.55% |
| CCCCSc1nc(NCC)nc(NCC)n1 | 63.6% | 38.9% | 67% | 27.1% | 40.5% | 41.9% |
| CCCCNCCCC(C(=O)O)c1ccccc1 (stereo not drawn) | 2.1% | -3.4% | 3.8% | -10.3% | -35.2% | 6.75% |
| COC1(CCO)CC=CCC1(CCO)OC (stereo not drawn) | -2.45% | -20.4% | -19.3% | 13.3% | -19.4% | -7.9% |
| Cc1cc(C)c(C(=O)CC(C)C)c(C)c1 | -8.15% | -3% | 4.2% | 24.6% | -3.45% | -4.2% |
| N#Cc1cc(Cl)ccc1N=Cc1c(Cl)cccc1Cl | 19.4% | 16.5% | 39.4% | 14.6% | -6.55% | 12.8% |
| NC(CCOCCP(=O)(O)CCC1C=CC=CC1)C(=O)O (stereo not drawn) | -9.6% | -31.7% | -29.1% | 5.6% | -21.3% | -19.9% |
| CN1CCN(C(=S)C(O)(c2ccccc2)c2ccccc2)CC1 | 1.75% | -1.85% | -2.35% | 1.45% | 16.1% | -8.6% |
